IL-1B inflam inh – inflammasome signaling inhibition, IL-1 beta readout. THP-1 LPS/ATP IL-1B secretion, AlphaLISA, 16 h; active compounds read low. activity change, % at 57.5 µM. hit rate 4.7% among 360,000; in the data active means activity change below about -50%; inconclusive means mostly about -30% to -49%
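Secreted IL-1B measured by AlphaLISA bead assay after 16 h compound exposure of THP-1 cells; compounds (final up to 57.5 uM) added 1 h before LPS (250 ng/mL) and ATP (1.25 mM) stimulation; lower signal means less secretion.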
DT40 TDP1 CPT – DT40-hTDP1 cell growth loss with CPT; hit rate 12% among 420,000; chicken DT40 Tdp1-/-;hTDP1 cells + 20 nM CPT, ATP luminescence, 48 h; AID 686979; Potency, µM (series often up to 46.2 µM), for the others: top-dose activity change, negative = growth inhibition, usual class: inhibitors; further: potency means the concentration at half of the fitted maximal effect; nearly all actives have a fitted effect of over 55% in size
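Cell growth measured by CellTiter-Glo luminescence after a minimum 48 h, 37 C compound exposure with 20 nM CPT in Tdp1-knockout DT40 cells stably expressing hTDP1, seeded 400/well; qHTS titration format.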
RORgamma inh – inhibitors of mouse ROR gamma transcriptional activity | Drosophila S2 Gal4-RORgamma UAS-luciferase reporter, 20 h | hit rate 5.4% among 310,000 | Potency, µM (titrated, usually from 53.6 µM), inactives show at the highest dose activity change, negative = inhibition, usual class: inhibitors | P51450 | AID 2551; further: potency means the concentration at half of the fitted maximal effect; nearly all actives have a fitted effect of over 60% in size
Target sequence (P51450 whole entry, looked up, the tested form may be a part): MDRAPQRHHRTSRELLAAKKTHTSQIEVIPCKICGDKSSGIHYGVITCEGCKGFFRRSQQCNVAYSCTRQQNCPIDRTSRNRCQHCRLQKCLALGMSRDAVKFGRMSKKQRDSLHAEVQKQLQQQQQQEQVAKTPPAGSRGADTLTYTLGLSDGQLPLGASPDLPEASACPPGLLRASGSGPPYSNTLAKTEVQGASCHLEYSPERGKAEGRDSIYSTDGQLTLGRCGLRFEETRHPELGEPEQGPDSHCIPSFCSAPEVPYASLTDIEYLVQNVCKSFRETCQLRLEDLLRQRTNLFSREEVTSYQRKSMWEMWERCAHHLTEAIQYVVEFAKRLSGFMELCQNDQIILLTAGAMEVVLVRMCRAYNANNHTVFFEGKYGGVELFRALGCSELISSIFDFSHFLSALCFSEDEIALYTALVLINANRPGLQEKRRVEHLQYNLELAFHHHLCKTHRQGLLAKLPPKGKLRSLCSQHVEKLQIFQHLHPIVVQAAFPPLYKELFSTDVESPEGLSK
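ROR gamma transcriptional activity was tracked as Gal4-UAS luciferase output in stably transfected Drosophila Schneider cells, with compound added 1 hr before 700 uM copper sulfate induction and a 20 hr ambient-temperature incubation.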
LDHA block – inhibitors of human lactate dehydrogenase A; P00338; purified LDHA, NADH/diaphorase-resazurin fluorescence; active compounds read low; activity change, % (values are at about 110 or 230 µM); hit rate 0.15% among 480,000; AID 1347041; in the data active means activity change below about -30%; inconclusive means mostly about -25% to -30%;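 further: plate controls were DMSO wells for no effect and wells without enzyme for full effect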
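Human LDH5 at 2 nM final in Tris HCl pH 7.4 with 0.06 mM NADH and 0.2 mM pyruvate, reacted 5 minutes at room temperature. Remaining NADH coupled via diaphorase/resazurin; resorufin fluorescence read at 0 and 20 minutes, normalized to enzyme-free and DMSO wells.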
VP16 counter – inhibits Gal4-VP16 luciferase reporter, ROR gamma counter-screen; Drosophila S2 Gal4-VP16 UAS-luciferase, luminescence, 20 h; Potency, µM (top dose mostly 53.6 µM), without a hit: at the highest dose activity, negative = inhibition, usual class: inhibitors; hit rate 3.5% among 310,000;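 further: Gal4-VP16 expression switched on by copper sulfate through the metallothionein promoter; potency means the concentration at half of the fitted maximal effect; nearly all actives have a fitted effect of over 50% in size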
TDP1 cell noCPT – qHTS for Inhibitors of human tyrosyl-DNA phosphodiesterase 1 (TDP1): qHTS in cells in absence of CPT. DT40 Tdp1-/- hTDP1 cells, no CPT, ATP luminescence, 48 h. Potency, µM (doses to about 46.2 µM), without a hit: top-dose activity change, negative = growth inhibition, most hits filed as inhibitors. hit rate 15% among 420,000; further: potency means the concentration at half of the fitted maximal effect; nearly all actives have a fitted effect of over 55% in size
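Growth kinetics read by CellTiter-Glo luminescence after ≥48 hr at 37 °C. Cells: DT40 Tdp1-/- stably carrying human TDP1, 400 per well, compound exposure in the absence of CPT (DMSO vehicle).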
The depositor's hits bear a star; ? = inconclusive; nt = not tested or not shown; [ ] = remark or other dose. Most compounds without a hit are left out; they make up all but 18% or so of the library. Unless noted, the call rests on the fitted dose curve; in most records, active means well fitted curve in the direction sought with a large enough effect; inconclusive means small, poorly fitted or top-dose-only effect, or another doubt; inactive means no such curve, though single readings can be large; an effect the other way counts as inactive or inconclusive. Unless noted, on the % scale 0 is the no-effect control and ±100 the full control effect.

SMILES | IL-1B inflam inh | DT40 TDP1 CPT | RORgamma inh | LDHA block | VP16 counter | TDP1 cell noCPT
Cc1cccc(CS(=O)(=O)Cc2ccc(C(=O)NCc3ccc(F)cc3)o2)c1 | nt | 21µM* | nt | 0 | nt | ?
CC(C)(C)C(=O)Nc1ccc2c(c1)CCC2 | nt | nt | nt | -2 | nt | nt
CCCCCn1c(=O)[nH]c2cc(C(=O)N3CCN(c4cc(Cl)ccc4C)CC3)ccc2c1=O | nt | ? | nt | -14 | nt | ?
O=C1C(Nc2ccc(O)cc2)=C/C(=N/S(=O)(=O)c2cccs2)c2ccccc21 | -99* | 1.2µM* | 11µM* | 42 | 13µM* | 1.5µM*
Clc1cccc(CON/C=N/c2ncnc3sccc23)c1 | -12 | 18µM* | ? | -7 | -24% | 10µM*
Cc1ccc(CSc2oc(-c3ccco3)nc2S(=O)(=O)c2ccc(Br)cc2)cc1 | nt | ? | nt | 0 | nt | ?
COCCN(CCOC)C(=O)COC(=O)c1ccc(C#N)cc1 | nt | nt | nt | 4 | nt | nt
NC(=O)CC(NC(=O)c1ccccc1)c1ccc(N2CCN(c3ccccn3)CC2)c([N+](=O)[O-])c1 (stereo unspecified) | 2 | 21µM* | -2% | -4 | -4% | 21µM*
COc1ccc(NC(=O)c2c([N+](=O)[O-])c(C(C)(C)C)nn2C)cc1 | -54* | ? | 25% | -8 | 6% | ?
COc1cc(NC(=O)c2cc(-c3cccc(OC)c3)n[nH]2)cc(OC)c1 | nt | 15µM* | nt | -1 | nt | 21µM*
N#Cc1nc(-c2ccc(S(=O)(=O)N3CCOCC3)cc2)oc1NCCc1ccccc1 | nt | nt | nt | -5 | nt | nt
COc1ccc2c(=O)c(-c3ccc(C)cc3)c(-c3ccccc3)oc2c1 | 0 | 12µM* | nt | -6 | nt | 7.3µM*
CSc1ccccc1C(=O)Nc1nc2ccccc2[nH]1 | 3 | 2% | 5µM* | 0 | ? | 0%
Cc1ccc(C(=O)NC2CC2)cc1NC(=O)NC1CCCC1 | nt | nt | nt | 3 | nt | nt
CC(=O)N/N=C/c1ccccc1OCCCOc1ccc(Cl)c(C)c1 | nt | nt | nt | -2 | nt | nt
CC(C)c1ccc(-c2csc(Nc3ccc(C(=O)O)c(O)c3)n2)cc1 | nt | nt | nt | 1 | nt | nt
C/C(=N\NC(=S)Nc1c(C)cccc1C)c1ccc(OC(F)F)cc1 | -13 | 10µM* | 3.2µM* | -5 | 5.6µM* | 9.2µM*
CC(OC(=O)Cc1nn(C)c(=O)c2ccccc12)C(=O)NCc1ccccc1 (stereo unspecified) | nt | nt | nt | -12 | nt | nt
Cc1ccc2nc(C)cc(Nc3ccc([N+](=O)[O-])cc3)c2c1 | 15 | 1µM* | 7.1µM* | -7 | 5µM* | 0.92µM*
CCOc1ccc(NC(=O)N2CCN(Cc3cc(=O)n4nc(-c5ccc(OC)cc5)sc4n3)CC2)cc1 | nt | -2% | nt | -5 | nt | -20%
CCOC(=O)C1=C(N)N2C(=O)C(C)SC2=C(C(=O)OCC)C1c1ccccc1 (stereo unspecified) | -10 | -21% | ? | 0 | 13µM* | -6%
CSCCC(NS(=O)(=O)c1ccc(Cl)cc1)C(=O)OCC(=O)N1CCCc2ccccc21 (stereo unspecified) | -4 | 23µM* | 40% | 0 | 11% | 18µM*
CN(CC1CCN(CCc2cccc(C(F)(F)F)c2)CC1)C(=O)c1ccc(F)cc1 | ? | ? | ? | -2 | 2% | ?
CCOc1ccccc1NC(=O)c1ccc(Cl)c(NC(=O)CC(c2ccccc2)c2ccccc2)c1 | 10 | 18µM* | -13% | 3 | 4% | ?
COC(=O)Sc1nc(N2CCOCC2)c2c(c1C#N)CC(C)(C)OC2 | -20 | 26µM* | ? | -1 | ? | ?
SMILES | IL-1B inflam inh | DT40 TDP1 CPT | RORgamma inh | LDHA block | VP16 counter | TDP1 cell noCPT
Cc1ccc(N=Nc2ccc(O)cc2)c(Br)c1 | -86* | 4% | 2.8µM* | -7 | ? | 4%
O=C(CSC1=Nc2ccccc2N=C(c2ccc(F)cc2)C1)NCc1ccccc1Cl | nt | 23µM* | nt | -4 | nt | ?
COc1ccccc1CCNC(=O)C(=O)NCCC1CCCCN1S(=O)(=O)c1ccccc1 (stereo unspecified) | -15 | ? | nt | -1 | nt | 16µM*
CN(C)CCn1c(=N)n(CC(O)c2ccc(Cl)c(Cl)c2)c2ccccc21 (stereo unspecified) | nt | 23µM* | -27% | 1 | -3% | 23µM*
Cc1cc2ccccc2n1CC(=O)NC1CCN(CC(N)=O)CC1 | nt | nt | nt | 1 | nt | nt
COc1ccc(Cc2n[nH]c(=S)n2CC(C)C)cc1 | nt | nt | nt | 2 | nt | nt
Cc1cc(C(=O)CSc2ncccn2)c(C)n1-c1cccc(F)c1 | -3 | -7% | 3% | -8 | -18% | ?
CCCC(=O)NC(=S)Nc1cccc(Cl)c1N1CCCCC1 | 64 | ? | 0.63µM* | 1 | 1µM* | ?
CCn1nc(C(=O)OCC(=O)c2cc(C)n(CCC(C)C)c2C)c2ccccc2c1=O | nt | nt | nt | 8 | nt | nt
COc1ccc(-c2cc3nc(NCC4CCCCC4)n(C)c(=O)c3s2)cc1OC | 13 | ? | nt | -5 | nt | ?
O=C(C[C@@H]1C[C@H]2c3cc(NC(=O)C4CCC4)ccc3O[C@H]2[C@@H](CO)O1)NCc1ccc(-c2ccccc2)cc1 | 5 | 18µM* | nt | -3 | nt | 21µM*
Cc1cc2c(cc1C)CSC(c1c(O)ccc3cc(Br)ccc13)SC2 | nt | nt | nt | 6 | nt | nt
CCn1c(=NC(=O)c2ccco2)sc2cccc(F)c21 | 13 | ? | ? | -4 | ? | ?
COc1cc(OC)nc(NC(C)=O)n1 | -8 | -11% | -18% | 1 | -11% | -18%
COc1ccc(Cl)cc1NC(=O)CN(C)C(=O)c1cn(-c2ccccc2)nc1-c1cccnc1 | -91* | 18µM* | nt | -2 | nt | ?
NC(=O)c1cccc(-c2ccnc3c2CC(C(=O)Nc2cccc(C(F)(F)F)c2)O3)c1 (stereo unspecified) | 10 | 18µM* | nt | -1 | nt | 18µM*
CC(C)(c1ccccc1)c1ccc(OCC(O)CN2CCCC2)cc1 (stereo unspecified) | -67* | ? | ? | -2 | -7% | ?

Bioassay records as filed in PubChem BioAssay.
